Results filed as inconclusive are left out. Calls of active or inactive are those of the source. Calls follow the shape of the dose curve; as a rule, active = well fitted curve in the direction sought with a large enough effect; inconclusive = small, poorly fitted or top-dose-only effect, or another doubt; inactive = no such curve, though single readings can be large; an effect the other way counts as inactive or inconclusive.
Key:
[1] = qHTS of pediatric cancer cell lines to identify multiple opportunities for drug repurposing: Primary screen for A673 cells (AID 1347092); also: % is scaled to controls: 0 for no effect and ±100 for the full control effect; nearly all actives have a fitted effect of over 45% in size
How it was run: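 Titration-based qHTS on A673 cells: MIPE compounds spanned 11 points (0.78 nM to 46 µM final), NPC compounds 8 points (0.59 nM to 46 µM final). Viability after 48 h was measured by ATP luminescence.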

[2] = qHTS of pediatric cancer cell lines to identify multiple opportunities for drug repurposing: Primary screen for SK-N-MC cells (AID 1347093);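 also: series mostly up to about 46 µM; plate controls were DMSO neutral control for no effect and bortezomib for full effect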
How it was run: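 Metabolically active cells were quantified by ATP-dependent luminescence (CellTiter-Glo, 15 min at room temperature) following 48 h treatment. Cells had been plated at 500-1,000 per well and settled for 5 h beforehand.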

[3] = qHTS of pediatric cancer cell lines to identify multiple opportunities for drug repurposing: Primary screen for BT-37 cells (AID 1347094);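 also: series mostly up to about 57 µM; plate controls were DMSO for no effect and bortezomib for full effect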
How it was run: (§1)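 Viability was measured as metabolically active cells after 48 hours of treatment, read by CellTiter-Glo luminescence. Compounds were tested at multiple final concentrations, giving concentration-response curves.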

[4] = qHTS of pediatric cancer cell lines to identify multiple opportunities for drug repurposing: Primary screen for NB-EBc1 cells (AID 1347095);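 also: plate controls were DMSO neutral control for no effect and bortezomib for full effect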
How it was run: as §1

[5] = qHTS of pediatric cancer cell lines to identify multiple opportunities for drug repurposing: Primary screen for U-2 OS cells (AID 1347096);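 also: plate controls were DMSO wells for no effect and bortezomib positive control wells for full effect; nearly all actives have a fitted effect of over 50% in size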
How it was run: (§2)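 Cells (500-1,000/well) in growth media were settled 5 h at 37 degrees C, then given compounds for 48 h. Viability was read as CellTiter-Glo luminescence. Primary runs used MIPE at 11 points (0.78 nM-46 µM) and NPC at 8 points (0.59 nM-46 µM); follow-ups used 11 points.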

[6] = qHTS of pediatric cancer cell lines to identify multiple opportunities for drug repurposing: Primary screen for Saos-2 cells (AID 1347097); also: % is scaled to controls: 0 for no effect and ±100 for the full control effect; nearly all actives have a fitted effect of over 40% in size
How it was run: as §1

[7] = qHTS of pediatric cancer cell lines to identify multiple opportunities for drug repurposing: Primary screen for SK-N-SH cells (AID 1347098);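 also: DMSO served as neutral control and bortezomib at 2.3 µM as positive control; % is scaled to controls: 0 for no effect and ±100 for the full control effect; nearly all actives have a fitted effect of over 65% in size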
How it was run: (§3)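 Cells (500-1,000/well) rested 5 h, then received compounds for 48 h; metabolically active cells were measured by CellTiter-Glo luminescence. Final concentrations spanned up to 46 µM (MIPE, 11-point) or 0.59 nM-46 µM (NPC, 8-point) in primary screens, 11-point in follow-ups.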

[8] = qHTS of pediatric cancer cell lines to identify multiple opportunities for drug repurposing: Primary screen for NB1643 cells (AID 1347099);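 also: plate controls were DMSO neutral control for no effect and bortezomib positive control for full effect; nearly all actives have a fitted effect of over 50% in size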
How it was run: as §1

[9] = qHTS of pediatric cancer cell lines to identify multiple opportunities for drug repurposing: Primary screen for LAN-5 cells (AID 1347100);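 also: plate controls were DMSO neutral control for no effect and bortezomib positive control for full effect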
How it was run: as §2

[10] = qHTS of pediatric cancer cell lines to identify multiple opportunities for drug repurposing: Primary screen for BT-12 cells (AID 1347101);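 also: plate controls were DMSO for no effect and bortezomib positive control for full effect; nearly all actives have a fitted effect of over 25% in size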
How it was run: as §3

[11] = qHTS of pediatric cancer cell lines to identify multiple opportunities for drug repurposing: Primary screen for Rh18 cells (AID 1347102); also: % is scaled to controls: 0 for no effect and ±100 for the full control effect; nearly all actives have a fitted effect of over 65% in size
How it was run: as §2

[12] = qHTS of pediatric cancer cell lines to identify multiple opportunities for drug repurposing: Primary screen for OHS-50 cells (AID 1347103);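 also: plate controls were DMSO neutral control for no effect and bortezomib positive control for full effect; nearly all actives have a fitted effect of over 40% in size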
How it was run: as §3

[13] = qHTS of pediatric cancer cell lines to identify multiple opportunities for drug repurposing: Primary screen for RD cells (AID 1347104);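 also: plate controls were DMSO for no effect and bortezomib for full effect; nearly all actives have a fitted effect of over 55% in size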
How it was run: as §1

[14] = qHTS of pediatric cancer cell lines to identify multiple opportunities for drug repurposing: Primary screen for MG 63 (6-TG R) cells (AID 1347105); also: % is scaled to controls: 0 for no effect and ±100 for the full control effect; nearly all actives have a fitted effect of over 50% in size
How it was run: as §1

[15] = qHTS of pediatric cancer cell lines to identify multiple opportunities for drug repurposing: Primary screen for control Hh wild type fibroblast cells (AID 1347106);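 also: series mostly up to about 46 µM; % is scaled to controls: 0 for no effect and ±100 for the full control effect; a drop in luminescence marks cytotoxicity and a rise apparent proliferation; nearly all actives have a fitted effect of over 55% in size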
How it was run: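 Viability after 48 h compound treatment at 37C, 500-1,000 cells/well, read as ATP luminescence with CellTiter-Glo. Primary screens used 11-point (MIPE, 0.78 nM-46 µM) or 8-point (NPC, 0.59 nM-46 µM) final concentrations; follow-up screens used 11-point dilutions.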

[16] = qHTS of pediatric cancer cell lines to identify multiple opportunities for drug repurposing: Primary screen for Rh30 cells (AID 1347107); also: series mostly up to about 46 µM; % is scaled to controls: 0 for no effect and ±100 for the full control effect; nearly all actives have a fitted effect of over 75% in size
How it was run: as §2

[17] = qHTS of pediatric cancer cell lines to identify multiple opportunities for drug repurposing: Primary screen for Rh41 cells (AID 1347108);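 also: series mostly up to about 46 µM; luminescence drop marks cytotoxic hits; nearly all actives have a fitted effect of over 70% in size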
How it was run: as §1

CC(=O)OCC1=C(C(=O)O)N2C(=O)[C@@H](NC(=O)Cc3cccs3)[C@H]2SC1
inactive: Potency [1] | Potency [2] | Potency [3] | Potency [4] | Potency [5] | Potency [6] | Potency [7] | Potency [8] | Potency [9] | Potency [10] | Potency [11] | Potency [12] | Potency [13] | Potency [14] | outcome [15] | Potency [16] | Potency [17]

C[N+](C)(C)CCOC(=O)CCC(=O)OCC[N+](C)(C)C
inactive: Potency [1] | Potency [2] | Potency [3] | Potency [4] | Potency [5] | Potency [6] | Potency [7] | Potency [8] | Potency [9] | Potency [10] | Potency [11] | Potency [12] | Potency [13] | Potency [14] | outcome [15] | Potency [16] | Potency [17]

CCc1c(C)[nH]c2c1C(=O)C(CN1CCOCC1)CC2 (centres undefined)
inactive: Potency [1] | Potency [2] | Potency [3] | Potency [4] | Potency [5] | Potency [6] | Potency [7] | Potency [8] | Potency [9] | Potency [10] | Potency [11] | Potency [12] | Potency [13] | Potency [14] | outcome [15] | Potency [16] | Potency [17]

C[C@]12CCC(=O)C=C1CC[C@@H]1[C@@H]2CC[C@@]2(C)[C@H]1CC[C@]2(O)C(=O)CO
inactive: Potency [1] | Potency [2] | Potency [3] | Potency [4] | Potency [5] | Potency [6] | Potency [7] | Potency [8] | Potency [9] | Potency [10] | Potency [11] | Potency [13] | Potency [14] | outcome [15] | Potency [16] | Potency [17]

CN(C)CC[C@@H](c1ccc(Br)cc1)c1ccccn1
inactive: Potency [1] | Potency [2] | Potency [3] | Potency [4] | Potency [5] | Potency [6] | Potency [7] | Potency [8] | Potency [9] | Potency [10] | Potency [11] | Potency [13] | Potency [14] | outcome [15] | Potency [16] | Potency [17]

NC(Cc1ccc(Cl)cc1)C(=O)O (centres undefined)
inactive: activity change, negative = cytotoxic [1] 16% [at 0.597 µM] | activity change, negative = cytotoxic [2] -1.75% [at 0.597 µM] | activity change, negative = cytotoxic [3] 9.97% [at 0.745 µM] | activity change, negative = cytotoxic [4] 23.4% [at 0.597 µM] | activity change, negative = cytotoxic [5] 18.1% [at 0.597 µM] | activity change, negative = cytotoxic [6] 1.27% [at 0.597 µM] | activity change, negative = cytotoxic [7] -6.57% [at 0.741 µM] | activity change, negative = cytotoxic [8] 9.7% [at 0.597 µM] | activity change, negative = cytotoxic [9] 0.0057% [at 0.597 µM] | activity change, negative = cytotoxic [10] 7.02% [at 0.745 µM] | activity change, negative = cytotoxic [11] 15.1% [at 0.597 µM] | activity change, negative = cytotoxic [12] 9.59% [at 0.73 µM] | activity change, negative = cytotoxic [13] 7.62% [at 0.597 µM] | activity change, negative = cytotoxic [14] 9.57% [at 0.597 µM] | activity change, negative = cytotoxic [15] 6.18% [at 0.597 µM] | activity change, negative = cytotoxic [16] 30.5% [at 0.597 µM] | activity change, negative = cytotoxic [17] 28% [at 0.597 µM]

Cc1scc2c1N(C(=O)CN1CCN(C)CC1)c1ccccc1NC2=O
inactive: Potency [1] | Potency [2] | Potency [3] | Potency [4] | Potency [5] | Potency [6] | Potency [7] | Potency [8] | Potency [9] | Potency [10] | Potency [11] | Potency [13] | Potency [14] | outcome [15] | Potency [16] | Potency [17]

NC(=O)c1cn(Cc2c(F)cccc2F)nn1
inactive: Potency [1] | Potency [2] | Potency [3] | Potency [4] | Potency [5] | Potency [6] | Potency [7] | Potency [8] | Potency [9] | Potency [10] | Potency [11] | Potency [12] | Potency [13] | Potency [14] | outcome [15] | Potency [16] | Potency [17]

C[C@]12CCC(=O)C=C1CC[C@@H]1[C@@H]2C(=O)C[C@@]2(C)[C@H]1CC[C@]2(O)C(=O)CO
inactive: Potency [1] | Potency [2] | Potency [3] | Potency [4] | Potency [5] | Potency [6] | Potency [7] | Potency [8] | Potency [9] | Potency [10] | Potency [11] | Potency [12] | Potency [13] | Potency [14] | outcome [15] | Potency [16] | Potency [17]

CCN1CCc2nc(N)oc2CC1
inactive: Potency [1] | Potency [2] | Potency [3] | Potency [4] | Potency [5] | Potency [6] | Potency [7] | Potency [8] | Potency [9] | Potency [10] | Potency [11] | Potency [12] | Potency [13] | Potency [14] | outcome [15] | Potency [16] | Potency [17]

CC(C(=O)O)c1ccc(CC2CCCC2=O)cc1 (centres undefined)
inactive: Potency [1] | Potency [2] | Potency [3] | Potency [4] | Potency [5] | Potency [6] | Potency [7] | Potency [8] | Potency [9] | Potency [10] | Potency [11] | Potency [12] | Potency [13] | Potency [14] | outcome [15] | Potency [16] | Potency [17]

NC(=Nc1ccccc1)Nc1ccccc1
inactive: Potency [1] | Potency [2] | Potency [3] | Potency [4] | Potency [5] | Potency [6] | Potency [7] | Potency [8] | Potency [9] | Potency [10] | Potency [11] | Potency [12] | Potency [13] | Potency [14] | outcome [15] | Potency [16] | Potency [17]

CN(C)C/C=C(/c1ccc(Br)cc1)c1cccnc1
inactive: Potency [1] | Potency [2] | Potency [3] | Potency [4] | Potency [5] | Potency [6] | Potency [7] | Potency [8] | Potency [9] | Potency [10] | Potency [11] | Potency [13] | Potency [14] | outcome [15] | Potency [16] | Potency [17]

c1cnc(N2CCN(Cc3ccc4c(c3)OCO4)CC2)nc1
inactive: Potency [1] | Potency [2] | Potency [3] | Potency [4] | Potency [5] | Potency [6] | Potency [7] | Potency [8] | Potency [9] | Potency [10] | Potency [11] | Potency [12] | Potency [13] | Potency [14] | outcome [15] | Potency [16] | Potency [17]

From PubChem BioAssay (NCATS)
